# hgDAF-12 ag: H. glycines DAF-12 receptor agonists, primary screen, cell-based, luminescence, HEK293, GAL4 fusion, UAS-luciferase. 370,000 tested, 1.8% active. activation, % at 6.8 µM. Nuclear hormone receptor DAF-12 (Heterodera glycines), GAL4 fusion. AID 687014, 2013. HEK293 GAL4-hgDAF12 UAS-luciferase reporter, agonist luminescence; normalized to butyrate control;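 active = activation above a cutoff set at the mean of all screened compounds plus 3 SD, cut at about 10% in these data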;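 also: 0% = DMSO wells and 100% = sodium butyrate wells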
# hcDAF-12 act: H. contortus DAF-12 nuclear receptor activators, primary screen, cell-based, luminescence, HEK293, lit1-tk-luc reporter | 370,000 tested, 1.4% active | HEK293 hcDAF-12 lit1-tk-luc reporter; 0% DMSO, 100% Δ7-dafachronic acid | AID 652067, 2013 | activation, % at 6.8 µM;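 active = activation above the mean of all tested compounds plus 3 SD, cut at about 5.5% in these data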;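 also: 100% = response to 3 µM Δ7-dafachronic acid high control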
# DAX1 inh-1: DAX1 (NR0B1) inhibitors on StAR promoter, primary screen, cell-based, luminescence, SF-1 (NR5A1), full-length DAX-1. HEK293T StAR-luciferase reporter, SF-1/DAX-1 repression relief. 370,000 tested, 1.1% active. inhibition, % at 6.8 µM;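 active = inhibition above the mean over all tested compounds plus 3 SD, cut at about 3.6% in these data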;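 also: 0% = DAX-1 cells with DMSO and 100% = cells lacking DAX-1 with DMSO; higher inhibition means more luminescence from relief of DAX-1 repression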
# DAX1 inh-2: DAX1 (NR0B1) inhibitors, primary screen, cell-based, HEK293, Gal4-DAX1, luciferase luminescence; AID 504766, 2011; Nuclear receptor subfamily 0 group B member 1 (Homo sapiens), P51843; 340,000 tested, 0.99% active; HEK293 Gal4-DAX1 luciferase reporter; inhibition, % at 6.75 µM;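 active = inhibition above the mean over all tested compounds plus 3 SD, cut at about 4.2% in these data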;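 also: 0% = DAX1-transfected cells with DMSO and 100% = empty-vector control cells with DMSO; inhibition shows as a rise in luminescence from relieved DAX1 repression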
# Rev-erbA mod: modulators of Rev-erb alpha DNA binding, primary screen, biochemical, FITC-DNA, fluorescence polarization, uHTS. AID 1259318, 2017. Nuclear receptor subfamily 1 group D member 1 (Homo sapiens), P20393. Rev-erbα–FITC-DNA binding, 90 min. 370,000 tested, 0.79% active. activity, % at 10 µM;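 active = activity above about 14%, limit read from the data; passing the limit was not always enough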;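 also: 0% = DMSO wells with 35 nM protein and 100% = DMSO wells with 750 nM protein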
# ssDAF-12 act: S. stercoralis DAF-12 nuclear receptor activators, primary screen, cell-based, luminescence, HEK293, GRIP1 co-expression, lit1-tk-luc | activation, % at 6.8 µM | Nuclear hormone receptor DAF-12 (Strongyloides stercoralis) | HEK293 ssDAF-12/GRIP1 lit1-tk-luc reporter; % of 3 µM dafachronic acid response | 370,000 tested, 1% active | AID 652126, 2013;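 active = activation above the mean over all tested compounds plus 3 SD, cut at about 0.9% in these data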;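 also: 0% = DMSO-only wells and 100% = 3 µM delta7-dafachronic acid wells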
# hgDAF12 conf: H. glycines DAF-12 receptor agonists, confirmation, cell-based, luminescence, HEK293, GAL4-LBD fusion. shares compounds with hgDAF-12 ag. HEK293 GAL4-hgDAF12 luciferase reporter, agonist mode; percent of butyrate response. activation, % at 6.8 µM. 3,300 tested, 80% active. AID 743050, 2013;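 active = mean activation over triplicate wells above the hit cutoff derived from the earlier primary screen, cut at about 11% in these data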;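 also: 0% = DMSO low control and 100% = 2 mM sodium butyrate high control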
# LXR ag 2: LXR agonists, Gal4 luciferase reporter, confirmation, counter-screen for hgDAF-12 agonist project, cell-based, luminescence, HEK293, H. glycines campaign. 24 h. AID 743051, 2013. shares compounds with hgDAF-12 ag. 3,300 tested, under 10 active. activation, % at 6.8 µM;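 active = mean activation of the triplicate above a set limit carried over from the primary screen, none filed active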
# Target sequence (P55055 whole entry, looked up, the tested form may be a part): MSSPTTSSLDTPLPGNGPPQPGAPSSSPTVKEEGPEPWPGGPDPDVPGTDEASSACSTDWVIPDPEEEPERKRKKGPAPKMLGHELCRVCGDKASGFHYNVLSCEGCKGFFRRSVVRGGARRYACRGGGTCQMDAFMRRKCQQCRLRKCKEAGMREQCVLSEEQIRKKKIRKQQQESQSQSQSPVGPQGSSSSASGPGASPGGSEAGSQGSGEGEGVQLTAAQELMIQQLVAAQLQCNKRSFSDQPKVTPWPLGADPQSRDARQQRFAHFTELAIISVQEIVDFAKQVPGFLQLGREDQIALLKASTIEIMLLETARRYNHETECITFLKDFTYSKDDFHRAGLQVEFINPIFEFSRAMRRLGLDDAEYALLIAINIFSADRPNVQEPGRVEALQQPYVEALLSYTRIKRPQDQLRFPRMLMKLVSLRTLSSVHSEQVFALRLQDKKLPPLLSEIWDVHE
# Starred values were filed as active, the others as inactive; x = no result shown. Sampled rows, rich in hits. Any-hit rate of the full collection: about 4.8%.
SMILES,hgDAF-12 ag,hcDAF-12 act,DAX1 inh-1,DAX1 inh-2,Rev-erbA mod,ssDAF-12 act,hgDAF12 conf,LXR ag 2
CCCCCCCCN1C(=O)[C@@H](CC(=O)N2CCN(C(=O)C3CC3)CC2)C[C@@]2(C(=O)OC)C1=C[C@H](C(C)(C)C)O[C@@H]2C,0,1,0,x,-1,-1,x,x
COC(=O)C1=C(C)N(Cc2ccccc2C(F)(F)F)C(=NCc2ccc(C(F)(F)F)cc2)NC1c1ccc(C(F)(F)F)cc1 (stereo not drawn),4,1,1,x,1,-1,x,x
COc1cc(SC)ccc1C(=O)Nc1cccc(C)n1,16*,2,4.0*,2,-3,-1,12*,1
O=C(NCCN1C(=O)C2C3C=CC(C3)C2C1=O)Nc1ccc(Br)cc1 (stereo not drawn),13*,3,3,4,3,0,11*,0
COc1ccc(N=Cc2ccccc2O)cc1,2,3,0,1,0,0,x,x
Cc1nnc(SCC(=O)Nc2cc(S(=O)(=O)N3CCOCC3)ccc2C)s1,0,-1,0,0,-4,-1,x,x
O=C(N/N=C/C(Br)=C/c1ccccc1)c1cccs1,24*,3,3,4.5*,6,1,15*,1
O=C(CCSc1ccccn1)Nc1ccc(Br)cc1,14*,2,2,1,2,1.1*,11*,1
C/C(=N\NC(=O)c1nnn(-c2nonc2N)c1CN(C)c1ccccc1)c1cccnc1,13*,5,2,-1,-1,1,0,0
COC(=O)[C@]12C[C@H](CC(=O)NCc3cccs3)C(=O)N(Cc3cccc4ccccc34)C1=C[C@H](C(C)C)O[C@@H]2C1CC1,-1,-1,0,x,1,-2,x,x
Clc1ccc(CN2CCN(N=Cc3ccncc3)CC2)cc1,-4,-5,-4,x,7,-2,x,x
CCc1ccc(NC(=S)NC(=O)CC(C)C)cc1,15*,3,2,3,4,0,12*,0
Nc1nnc(CC(=O)N/N=C/c2ccc(-c3cccc(C(=O)O)c3)o2)s1,14*,-1,2,-1,3,-1,3,0
COC(=O)[C@]12C[C@H](CC(=O)NCCCN3CCCC3=O)C(=O)N(Cc3ccc(Cl)cc3Cl)C1=C[C@H](C(C)C)O[C@@H]2C1CC1,0,-5,0,x,4,-1,x,x
Clc1ccc2ncc(-c3nnnn3-c3ccccc3)c(-c3ccccc3)c2c1,2,-1,0,0,2,-1,x,x
C[C@H]1CNC(=O)c2c(C(=O)N(C)Cc3ccccc3)ncn21,-1,0,0,x,5,-1,x,x
CC(C)Cn1nc(NC(=O)c2ccco2)c2cc3ccccc3nc21,2,-2,0,-1,-2,-2,x,x
S=C(c1ccc(-c2cccc(Cl)c2)o1)N1CCCCC1,27*,6.3*,4.2*,2,4,1.1*,21*,1
O=C(NCCc1ccccc1)c1ccc(NC(=O)C2CC2)cc1,14*,1,3,1,-3,0,7,0
Cc1sc2nc(SCC(=O)c3ccc(O)c(O)c3)n(C)c(=O)c2c1C,4,-2,-1,x,-28,-1,x,x
Cc1ccccc1S(=O)(=O)N1CCCc2nc(-c3ccc(F)cc3)ccc21,-2,-1,-1,x,-2,-1,x,x
O=C(NCc1ccco1)c1cc(-c2ccccc2)on1,23*,2,3,3,12,0,22*,0
Cc1nc(-c2ccc(NC(=O)c3ccccc3C)cc2)cs1,20*,2,2,1,2,0,16*,1
Cc1cccc(CN[C@@H]2CC[C@@]34CCCN3C(=O)CCC[C@H]4C2)c1,-2,-2,x,x,0,-1,x,x
C=CCN(CC#Cc1ccccc1)Cc1ccc(OC)cc1,-1,2,0,x,-3,-1,x,x
SMILES,hgDAF-12 ag,hcDAF-12 act,DAX1 inh-1,DAX1 inh-2,Rev-erbA mod,ssDAF-12 act,hgDAF12 conf,LXR ag 2
CC(C)N(Cc1nccn1C)C(=O)CCc1nnc(CCCc2ccccc2)o1,14*,4,1,1,4,0,10,0
Cc1cc(C)cc(C(=O)OCCN(C)C2CN(Cc3cn(Cc4ccccc4F)nn3)S(=O)(=O)C2)c1 (stereo not drawn),0,-2,-1,x,0,-2,x,x
COc1ccc(C2N=C(c3ccccc3)NO2)cc1OC (stereo not drawn),14*,6.1*,2,5.9*,-2,1,12*,1
O=C(NC1CCCC1)c1cc(-c2ccc(F)cc2)on1,23*,1,2,5.8*,-3,0,37*,1
COCC1CCN(Cc2nc(-c3cccs3)no2)C1 (stereo not drawn),22*,3,4,x,-4,1,10,0
COc1ccc(N=Nc2cc(OC)c(N)cc2OC)cc1,2,2,-1,-4,11,0,x,x
O=C(c1c(O)c2ccccc2oc1=O)C1CCC1,2,-1,0,-1,2,-1,x,x
Cn1c(=O)oc2cc(S(=O)(=O)NCCC(=O)N3CCN(c4ccccc4F)CC3)ccc21,1,-2,0,0,-10,-1,x,x
CC(C)Cn1c(/C=C/c2ccccc2)nc2ccccc21,14*,1,3,0,-4,0,9,0
C[C@@H]1/C=C/CC(=O)N2[C@H](CC(=O)N[C@@H]1c1ccccc1)C[C@@H](C)[C@H]2c1ccccc1,-1,0,0,x,-3,-1,x,x
CC(C)(C)c1ccc(C(=O)Nc2cccc([N+](=O)[O-])c2)cc1,14*,3,3,2,-5,0,14*,0
O=C(NCCCN1CCCC1)c1ccc(CS(=O)(=O)c2ccc(Br)cc2)o1,-2,2,1,0,-4,-2,x,x
